Source: publication PMC5700166

What follows are sequences tested against T1, GST-Dm-Relish (Drosophila melanogaster, UniProt Q94527 99-473) (assay: protein-binding microarray (PBM); PBM: ~300 nM protein, 6 mM HEPES pH 7.8, 80 mM KCl, 0.5 mM EDTA, 0.5 mM EGTA, 6% glycerol, 35 ng/ul poly-dIdC, 1% milk, 1 h, room temperature; Ap Aiptasia and Nv Nematostella (sea anemones) / Co Capsaspora / Aq Amphimedon (sponge) / Dm Drosophila / Hu human; RHD is the Rel homology domain; high values mean tight binding). Conditions: dsDNA, one strand shown.
T1 sequence: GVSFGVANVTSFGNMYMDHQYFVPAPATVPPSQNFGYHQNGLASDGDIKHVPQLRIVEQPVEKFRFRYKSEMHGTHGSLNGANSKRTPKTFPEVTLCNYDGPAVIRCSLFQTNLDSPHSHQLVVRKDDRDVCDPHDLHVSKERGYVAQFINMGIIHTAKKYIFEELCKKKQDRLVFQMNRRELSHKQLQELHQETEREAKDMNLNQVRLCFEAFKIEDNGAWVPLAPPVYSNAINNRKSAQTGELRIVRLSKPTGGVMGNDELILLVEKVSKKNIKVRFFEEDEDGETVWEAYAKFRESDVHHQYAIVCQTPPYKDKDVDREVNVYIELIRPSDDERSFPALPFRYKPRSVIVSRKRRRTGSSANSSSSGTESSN
“CCGATTAACATCAAAATTCCAATTGATGTTAATCGGGTCTTGATTCGCTTGACGCTGCTG” was tested, and the binding signal was 1.02 z-score. With “CCGATTAACATCACGGAAAATACTGATGTTAATCGGGTCTTGATTCGCTTGACGCTGCTG” the binding signal was 1.21 z-score. “CCGATTAACATCACGTAAAATCCTGATGTTAATCGGGTCTTGATTCGCTTGACGCTGCTG” showed a binding signal of 1.05 z-score. “CCGATTAACATCACGTACATTCCTGATGTTAATCGGGTCTTGATTCGCTTGACGCTGCTG” gave a binding signal of 1.63 z-score. “CCGATTAACATCAGGAAAATACATGATGTTAATCGGGTCTTGATTCGCTTGACGCTGCTG” was tested, and the binding signal was 4.66 z-score. “CCGATTAACATCAGTTTTTTCCATGATGTTAATCGGGTCTTGATTCGCTTGACGCTGCTG” showed a binding signal of 1.54 z-score. “CCGATTAACATCAAGTGAATTCCTGATGTTAATCGGGTCTTGATTCGCTTGACGCTGCTG” was tested, and the binding signal was 3.49 z-score. For “CCGATTAACATCAGGAATGTACATGATGTTAATCGGGTCTTGATTCGCTTGACGCTGCTG”, the binding signal was 4.12 z-score. Sequence “CCGATTAACATCAAGTTTTTTCCTGATGTTAATCGGGTCTTGATTCGCTTGACGCTGCTG” has a binding signal of 1.98 z-score. In the case of “CCGATTAACATCACCGCAGCATGTGATGTTAATCGGGTCTTGATTCGCTTGACGCTGCTG”, the binding signal is reported as 1.18 z-score. With “CCGATTAACATCAGGAAAAACACTGATGTTAATCGGGTCTTGATTCGCTTGACGCTGCTG” the binding signal was 2.61 z-score. “CCGATTAACATCACGTGAATTCCTGATGTTAATCGGGTCTTGATTCGCTTGACGCTGCTG” showed a binding signal of 2.84 z-score. Sequence “CCGATTAACATCAAAATTCCATGTGATGTTAATCGGGTCTTGATTCGCTTGACGCTGCTG” has a binding signal of 1.36 z-score. “CCGATTAACATCAGGCCTTTCCATGATGTTAATCGGGTCTTGATTCGCTTGACGCTGCTG” gave a binding signal of 1.71 z-score. Work on “CCGATTAACATCAGAGTAATTCCTGATGTTAATCGGGTCTTGATTCGCTTGACGCTGCTG” yielded a binding signal of 2.26 z-score. “CCGATTAACATCAGTAATTTACATGATGTTAATCGGGTCTTGATTCGCTTGACGCTGCTG” showed a binding signal of 6.73 z-score. “CCGATTAACATCAAAGGAAATTCTGATGTTAATCGGGTCTTGATTCGCTTGACGCTGCTG” gave a binding signal of 1.56 z-score. In the case of “CCGATTAACATCAAAAATTCCATTGATGTTAATCGGGTCTTGATTCGCTTGACGCTGCTG”, the binding signal is reported as 1.66 z-score. “CCGATTAACATCAAAAAACCGTTTGATGTTAATCGGGTCTTGATTCGCTTGACGCTGCTG” showed a binding signal of 1.2 z-score. Sequence “CCGATTAACATCACAGGAAATCCTGATGTTAATCGGGTCTTGATTCGCTTGACGCTGCTG” has a binding signal of 1.25 z-score. With “CCGATTAACATCACTATTGTACATGATGTTAATCGGGTCTTGATTCGCTTGACGCTGCTG” the binding signal was 1.29 z-score. “CCGATTAACATCACGGAATTCACTGATGTTAATCGGGTCTTGATTCGCTTGACGCTGCTG” was tested, and the binding signal was 2.4 z-score. For “CCGATTAACATCAAATAATTTCCTGATGTTAATCGGGTCTTGATTCGCTTGACGCTGCTG”, the binding signal was 1.21 z-score. “CCGATTAACATCAAATATTTTCCTGATGTTAATCGGGTCTTGATTCGCTTGACGCTGCTG” showed a binding signal of 1.09 z-score. Work on “CCGATTAACATCAAATTTTCCACTGATGTTAATCGGGTCTTGATTCGCTTGACGCTGCTG” yielded a binding signal of 1.2 z-score. Sequence “CCGATTAACATCACGTAAACTCCTGATGTTAATCGGGTCTTGATTCGCTTGACGCTGCTG” has a binding signal of 1.72 z-score. In the case of “CCGATTAACATCAATGGATTTCCTGATGTTAATCGGGTCTTGATTCGCTTGACGCTGCTG”, the binding signal is reported as 1.12 z-score. “CCGATTAACATCAAGTAATTTTCTGATGTTAATCGGGTCTTGATTCGCTTGACGCTGCTG” gave a binding signal of 1.86 z-score. In the case of “CCGATTAACATCACGTGGATTCCTGATGTTAATCGGGTCTTGATTCGCTTGACGCTGCTG”, the binding signal is reported as 1.66 z-score. “CCGATTAACATCAGGAAAAAACATGATGTTAATCGGGTCTTGATTCGCTTGACGCTGCTG” gave a binding signal of 2.35 z-score. “CCGATTAACATCACAGAAAATCCTGATGTTAATCGGGTCTTGATTCGCTTGACGCTGCTG” gave a binding signal of 1.19 z-score. With “CCGATTAACATCAAGTATTTTCCTGATGTTAATCGGGTCTTGATTCGCTTGACGCTGCTG” the binding signal was 1.84 z-score. “CCGATTAACATCAGCATCCACGGTGATGTTAATCGGGTCTTGATTCGCTTGACGCTGCTG” showed a binding signal of 1.01 z-score. “CCGATTAACATCAGGAAATCACATGATGTTAATCGGGTCTTGATTCGCTTGACGCTGCTG” was tested, and the binding signal was 7.1 z-score. Work on “CCGATTAACATCAGTAAACTCCATGATGTTAATCGGGTCTTGATTCGCTTGACGCTGCTG” yielded a binding signal of 1.1 z-score. With “CCGATTAACATCACGTGATTTCCTGATGTTAATCGGGTCTTGATTCGCTTGACGCTGCTG” the binding signal was 4.11 z-score. With “CCGATTAACATCAAATGTACTAATGATGTTAATCGGGTCTTGATTCGCTTGACGCTGCTG” the binding signal was 1.5 z-score. For “CCGATTAACATCAAAATTCCATATGATGTTAATCGGGTCTTGATTCGCTTGACGCTGCTG”, the binding signal was 1.14 z-score. “CCGATTAACATCATAAAAAAAAATGATGTTAATCGGGTCTTGATTCGCTTGACGCTGCTG” gave a binding signal of 1.27 z-score. “CCGATTAACATCACGAAAAATCCTGATGTTAATCGGGTCTTGATTCGCTTGACGCTGCTG” showed a binding signal of 1.48 z-score.
